Assay results published in PubChem BioAssay (EPA / NIEHS).
Some structures have more than one record in an assay (separate samples or runs), and their calls can disagree. The source made the active and inactive calls. The calls were made as follows: active = hit-call score of the fitted dose curve at least 0.9, where 1 is the maximum; inactive = score below 0.9.

Each compound was assayed on Tumor necrosis factor receptor 1 (TNFRSF1A), TNFRSF1A (gene 7132) (assay: LTEA_HepaRG_TNFRSF1A: Life Technologies and Expression Analysis (LTEA) Assay for Tumor necrosis factor receptor 1 (TNFRSF1A) using HepaRG (AID 2283535)). Details: mRNA level, 48 h; actives raise or lower the signal.
In short: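 Differentiated HepaRG cells in serum-free induction medium, exposed 48 h in duplicate to 8 half-log concentrations up to 100 uM in 0.5% DMSO. TNFRSF1A mRNA by Fluidigm TaqMan qRT-PCR, normalized to ACTB, GAPDH, POLR2A; bidirectional fit.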
`CCN(CC)C(=O)SCc1ccc(Cl)cc1` was tested, and the outcome was “inactive”. For `O=[N+]([O-])/N=C1\NCCN1Cc1ccc(Cl)nc1`, the AC50 was 28.1 µM (active). For `COP(=S)(OC)Oc1ccc(SC)c(C)c1`, the outcome was “inactive”. In the case of `CCC(C)(C)C(=O)OC1=C(c2ccc(Cl)cc2Cl)C(=O)OC12CCCCC2`, the outcome is reported as “inactive”. `CC(C)OC(=O)Nc1cccc(Cl)c1` was tested, and the AC50 was 50 µM (active). `CCC(C)Nc1c([N+](=O)[O-])cc(C(C)(C)C)cc1[N+](=O)[O-]` (centres undefined) was tested, and the outcome was “inactive”. `Oc1cc(Cl)ccc1Oc1ccc(Cl)cc1Cl` was tested, and the AC50 was 10.1 µM (active) and the outcome was “inactive”. In the case of `CNC(=O)Oc1cccc(N=CN(C)C)c1`, the outcome is reported as “inactive”. `O=S(=O)(O)C(F)(F)C(F)(F)C(F)(F)C(F)(F)C(F)(F)C(F)(F)C(F)(F)C(F)(F)F` was tested, and the outcome was “inactive”. `CCc1ccc(C(=O)NN(C(=O)c2cc(C)cc(C)c2)C(C)(C)C)cc1` was tested, and the outcome was “inactive”. For `O=C(O)C(F)(F)C(F)(F)C(F)(F)C(F)(F)C(F)(F)C(F)(F)C(F)(F)F`, the outcome was “inactive”. For `O=C1c2ccccc2C(=O)N1SC(Cl)(Cl)Cl`, the outcome was “inactive”. In the case of `Oc1ccc(Cl)cc1Cc1ccccc1`, the outcome is reported as “inactive”. `COP(=O)(OC)OC=C(Cl)Cl` was tested, and the outcome was “inactive”. For `O=[N+]([O-])c1c(Cl)c(Cl)c(Cl)c(Cl)c1Cl`, the outcome was “inactive”. In the case of `CNC(=O)Oc1ccccc1OC(C)C`, the outcome is reported as “inactive”. With `CC(C)(C)C(O)C(Oc1ccc(Cl)cc1)n1cncn1` (centres undefined) the outcome was “inactive”. `CN1CSC(=S)N(C)C1` was tested, and the outcome was “inactive”. For `OCCOc1ccccc1`, the outcome was “inactive”. In the case of `CC1(c2ccc(Oc3ccccc3)cc2)OC(=O)N(Nc2ccccc2)C1=O` (centres undefined), the outcome is reported as “inactive”. `ClC1C(Cl)C(Cl)C(Cl)C(Cl)C1Cl` (centres undefined) was tested, and the outcome was “inactive”. In the case of `N#Cc1c(Cl)c(Cl)c(Cl)c(C#N)c1Cl`, the outcome is reported as “inactive”. In the case of `COc1nn(CSP(=S)(OC)OC)c(=O)s1`, the outcome is reported as “inactive”.
